Laboratory results taken from PubChem BioAssay (NCATS).
Inconclusive results are not listed. Active and inactive are the calls of the source. The call rests on the fitted dose curve; in most records, active means well fitted inhibition curve with a large enough effect; inconclusive means small, poorly fitted or top-dose-only effect; inactive means flat fitted curve, though single readings scatter.

Legend:
Assay in all cases: qHTS profiling for inhibitors of Plasmodium falciparum proliferation (AID 504749); further: nearly all actives have a fitted effect of over 60% in size
Settings in all cases: P. falciparum in erythrocytes, SYBR Green DNA, 72 h; series mostly up to 28.7 µM
CP260 = system: CP260
Summary of the method: (§1)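 P. falciparum-infected erythrocytes (0.3% parasitemia, 2.5% hematocrit) incubated with compound 72 h at 37 C, 5% CO2. Parasite DNA detected by SYBR Green after lysis, overnight at room temperature; normalised to 0.29 uM artemisinin and DMSO.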

CP262 = system: CP262
Summary of the method: as §1

CP265 = system: CP265
Summary of the method: as §1

CP266 = system: CP266
Summary of the method: as §1

CP268 = system: CP268
Summary of the method: as §1

CP269 = system: CP269
Summary of the method: as §1

CP286 = system: CP286
Summary of the method: as §1

CP291 = system: CP291
Summary of the method: as §1

CP297 = system: CP297
Summary of the method: as §1

CP305 = system: CP305
Summary of the method: as §1

Measured: Potency
Potency means the concentration at half of the fitted maximal effect.

C=Cc1ccc(S(=O)(=O)O)cc1
inactive: all assays above

NC(N)=O
inactive: all assays above

CCCCC/C=C\C/C=C\C/C=C\CCCCC(=O)O
not listed: CP297
inactive: all other assays above

CC(C)c1nc(N(C)S(C)(=O)=O)nc(-c2ccc(F)cc2)c1/C=C/C(O)CC(O)CC(=O)O (stereo not given)
inactive: all assays above

Cc1cc(C(=O)NCCc2ccc(S(=O)(=O)NC(=O)NN3CCCCCC3)cc2)no1
not listed: CP297
inactive: all other assays above

CN=C1C=CC(=C(c2ccc(N(C)C)cc2)c2ccc(N(C)C)cc2)C=C1
active: CP260 0.224 µM | CP262 0.757 µM | CP265 0.794 µM | CP266 1.07 µM | CP268 1.69 µM | CP269 0.849 µM | CP286 0.199 µM | CP291 1.07 µM | CP297 1.07 µM | CP305 0.953 µM

CC1CCC(NC(=O)N(CCCl)N=O)CC1 (stereo not given)
inactive: all assays above

COC(=O)CC[C@H](N)C(=O)O
inactive: all assays above

OCl
inactive: all assays above

CC(CCc1ccc(O)cc1)NCC(O)c1ccc(O)cc1 (stereo not given)
inactive: all assays above

CCc1ccc(S(=O)(=O)O)cc1
not listed: CP297
inactive: all other assays above

O[C@@H]([C@H](O)[C@H](O)CBr)[C@H](O)CBr
inactive: all assays above

[O-][N+](=Nc1ccccc1)c1ccccc1
inactive: all assays above

CC(=O)Nc1ccc(OC(=O)c2ccccc2O)cc1
inactive: all assays above

CCOC(=O)c1cc(-c2ccccc2)nc2ccc(C)cc12
inactive: all assays above

CC(C)CCCCCCc1ccc(O)cc1
inactive: all assays above

CC(C)[C@H](N)C(=O)OCC(CO)OCn1cnc2c(=O)[nH]c(N)nc21 (stereo not given in full)
inactive: all assays above

Cc1ncc[nH]1
inactive: all assays above

NC(=S)NS(=O)(=O)c1ccc(N)cc1
inactive: all assays above

CN1CCC(OC(=O)C(Oc2ccc(Cl)cc2)Oc2ccc(Cl)cc2)CC1
inactive: all assays above

O=C1CCC(=O)N1CO
not listed: CP297
inactive: all other assays above

Nc1nccs1
inactive: all assays above

N[C@H](CC(=O)O)C(=O)O
inactive: all assays above

CNC(=O)OCc1cccc(COC(=O)NC)n1
inactive: all assays above

O=C1NCCN1c1ncc([N+](=O)[O-])s1
inactive: all assays above

CCCCCCCCCCCCCCCCCC[N+](C)(C)CCC[Si](OC)(OC)OC
inactive: all assays above

CCN(CC)C(=S)S
inactive: all assays above

CCOC(=O)Cc1ccc(-c2ccccc2)cc1
active: CP265 0.0006 µM
not listed: CP297
inactive: all other assays above

COC(=O)CCC[N+](C)(C)C
inactive: all assays above

O=C1c2ccccc2CN2C(=O)c3ccccc3CN12
inactive: all assays above

N=C(N)c1ccc(/C=C/c2ccc(C(=N)N)cc2O)cc1
active: CP260 11.2 µM | CP262 1.35 µM | CP265 11.2 µM | CP268 9.53 µM | CP269 6.75 µM | CP286 4.47 µM | CP291 6.75 µM | CP297 5.36 µM | CP305 6.01 µM

CN(C)CCCSc1ccccc1NC(=O)/C=C/c1ccccc1
not listed: CP268 | CP297
inactive: all other assays above

CC(C)=CCC/C(C)=C/C=C/C(C)=C/C=C/C(C)=C/C=C/C=C(C)/C=C/C=C(C)/C=C/C=C(\C)CCC=C(C)C
not listed: CP266
inactive: all other assays above

CSCCC(N)C(=O)O (stereo not given)
not listed: CP268 | CP291
inactive: all other assays above

O=C(O)c1cc(N=Nc2ccc(O)c(C(=O)O)c2)ccc1O
not listed: CP286
inactive: all other assays above

Cc1ccc(S(=O)(=O)O)cc1C
not listed: CP266
inactive: all other assays above

O=C(O)CC/C=C\CC[C@@H]1[C@@H](N2CCCCC2)[C@@H](O)C[C@@H]1OCc1ccc(-c2ccccc2)cc1
not listed: CP266
inactive: all other assays above

COc1ccc(/C=C/C(=O)OCCC(C)C)cc1
not listed: CP297
inactive: all other assays above

CCCOc1cc(N)ccc1C(=O)OCCN(CC)CC
not listed: CP269 | CP297
inactive: all other assays above

O=P(O)(O)OC[C@H]1O[C@](O)(COP(=O)(O)O)[C@@H](O)[C@@H]1O
not listed: CP297
inactive: all other assays above

FC(F)(F)COCC(F)(F)F
not listed: CP266
inactive: all other assays above

COc1cc(C)c(/C=C/C(C)=C/C=C/C(C)=C/C(=O)O)c(C)c1C
not listed: CP297
inactive: all other assays above

S=C=Nc1ccc(N=C=S)cc1
not listed: CP266
inactive: all other assays above

CC(C)CCCC(C)NC(C)C (stereo not given)
not listed: CP297
inactive: all other assays above

C=C1C(CCl)(CCl)C2(Cl)C(Cl)C(Cl)C1(Cl)C2(Cl)Cl (stereo not given)
active: CP260 3.55 µM | CP262 4.78 µM | CP265 3.55 µM | CP268 4.26 µM | CP269 4.26 µM | CP286 3.55 µM | CP291 4.26 µM | CP297 3.79 µM | CP305 3.79 µM

O=C(O[C@H]1CN2CCC1CC2)N1CCc2ccccc2[C@@H]1c1ccccc1
not listed: CP269
inactive: all other assays above

CO[C@H]1C[C@@H]2CC[C@@H](C)[C@@](O)(O2)C(=O)C(=O)N2CCCC[C@H]2C(=O)O[C@H]([C@H](C)C[C@@H]2CC[C@@H](OC(=O)C(C)(CO)CO)[C@H](OC)C2)CC(=O)[C@H](C)/C=C(\C)[C@@H](O)[C@@H](OC)C(=O)[C@H](C)C[C@H](C)/C=C/C=C/C=C/1C
not listed: CP266
inactive: all other assays above
